# Most compounds without a hit are left out; they make up all but 12% or so of the library.
# HCV inh = HCV inhibition; Huh7.5.1 HCVcc-Cre infection, luciferase reporter, 44 h; Potency, µM (series often up to 41.8 µM), usual class: inhibitors; 340,000 tested, 3.4% active; AID 651820
#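 Cells seeded at 1,000/well and cultured 4 h, then compounds added followed by HCVcc-Cre virus (~0.5 moi). After 44 h further culture, luciferase substrate was added, plates held 15 min at room temperature, and luminescence read for 15 sec.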
# SARS PLpro yeast = inhibitors of SARS-CoV papain-like protease in yeast; S. cerevisiae expressing SARS-CoV PLpro, growth rescue; Potency, µM (doses to about 32.9 µM), usual class: activators; 330,000 tested, 0.19% active; AID 485353; calls by dose curve; note: nearly all actives have a fitted effect of over 55% in size
# AMA1 RON2 block = disrupts binding of P. falciparum AMA1 to RON2 | AlphaScreen AMA1-biotinylated RON2 peptide binding | Potency, µM (doses to about 58.2 µM), most hits filed as inhibitors | 360,000 tested, 0.2% active | AID 720542; note: nearly all actives have a fitted effect of over 45% in size
#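 AMA1 (3D7) with his tag at 25 nM final met compounds first, then biotinylated RON2 peptide at 25 nM; detection used donor plus acceptor beads, 10 µg/mL apiece, read by AlphaScreen after 30 min at room temperature.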
# NS1 function inh = inhibitors of influenza NS1 protein function. 270,000 tested, 0.4% active. Potency, µM (doses to about 46.1 µM); calls by dose curve; note: actives are rising curves; nearly all actives have a fitted effect of over 50% in size
#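 S. cerevisiae expressing influenza A NS1, grown in glucose, washed, then diluted 1:100 into pH 6.0 -URA galactose medium with 23 nl compound. Growth recovery read as OD600; NS1-free strain serves as control.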
# Pf growth 96h = P. falciparum growth inhibition at 96 hour, primary screen for plastid delayed-death inhibitors | Potency, µM (highest dose often 28.7 µM), actives largely listed as inhibitors | 320,000 tested, 6.9% active | AID 504834 | P. falciparum luciferase reporter growth, 96 h
#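 P. falciparum expressing integrated firefly luciferase grown in erythrocytes (2% hematocrit, 0.05% parasitemia final) with compounds for 96 hours at 37 C, 5% CO2. Growth inhibition read as loss of luminescence after adding luciferase detection reagent.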
# Pf growth 48h = P. falciparum growth inhibition at 48 hours (one generation). P. falciparum luciferase growth in erythrocytes, 48 h. Potency, µM (doses to about 28.7 µM), actives largely listed as inhibitors. 310,000 tested, 5.9% active
#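 Growth was read as firefly luciferase luminescence after a 48 h, 37 C, 5% CO2 exposure of compounds to reporter-bearing P. falciparum cultures (0.1% parasitemia, 2% hematocrit final) in Albumax-supplemented RPMI 1640.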
# A number is an active result; 0 = inactive; ? = inconclusive; - = no result given; ! = not confirmed by another sample; [ ] = another dose, or the depositor's remark. Unless noted, calls come from the whole dose curve; as a rule, active = well fitted curve in the direction sought with a large enough effect; inconclusive = small, poorly fitted or top-dose-only effect, or another doubt; inactive = no such curve, though single readings can be large; an effect the other way counts as inactive or inconclusive.
SMILES,HCV inh,SARS PLpro yeast,AMA1 RON2 block,NS1 function inh,Pf growth 96h,Pf growth 48h
COc1ccc(C(=O)OCC(=O)NC2CCCC2)c(OC)c1,0,0,0,0,0,0
CCN(Cc1ccccc1)C(c1ccc(Cl)cc1)c1nnnn1C(C)(C)C (configuration not stated),0,0,0,0,0,?
CN(c1ccccc1)S(=O)(=O)c1cccc(C(=O)NCCc2c[nH]c3ccccc23)c1,10µM,-,0,-,-,-
COc1cccc(-c2csc(N3CCN(C(=S)Nc4ccccc4OC)CC3)n2)c1,?,0,0,0,?,?
O=C1c2ccccc2-n2c1nc1ccccc1c2=O,0,0,0,0,0.0037µM,0.33µM
COc1ccc(C2c3c(-c4ccccc4O)n[nH]c3C(=O)N2CCc2ccc(OC)c(OC)c2)cc1 (configuration not stated),?,0,0,-,0,7.4µM
CC(/C=C/c1ccccc1)=N\NC(=O)c1ccncc1,0,0,0,0,0,0
CCOC(=O)Cn1c(=N)n(CCOc2cccc(C)c2)c2ccccc21,?,0,0,0,?,0
CCOC(=O)C(O)(c1ccc(N(C)C(=O)c2ccc(Cl)c(Cl)c2)cc1)C(F)(F)F (configuration not stated),0,?,0,0,10.4µM,?
O=C(O)CC/C(=N\Nc1ccc([N+](=O)[O-])cc1S(=O)(=O)N1CCOCC1)c1cccs1,0,0,0,0,?,?
CC(C)NC(=O)C1(C)CN(S(C)(=O)=O)CC(=O)N1Cc1cccc(C(F)(F)F)c1 (configuration not stated),-,-,0,-,-,-
Cn1c(=O)c2c(nc(SCCN3CCOCC3)n2C)n(C)c1=O,0,0,0,0,3.7µM,?
NNCCc1ccccc1,0,0,0,0,?,?
CCOc1ccc(N(CC(=O)N2CCOCC2)S(=O)(=O)c2ccc(F)cc2)cc1,0,0,0,0,0,0
Cc1ccc(F)c(Oc2cc(NN3CCCCC3)c([N+](=O)[O-])cc2[N+](=O)[O-])c1,0,0,?,0,12µM,?
Cc1ccccc1NC1=C/C(=N\S(=O)(=O)c2cccs2)c2ccccc2C1=O,3.5µM,0,8.9µM,0,-,0.093µM
O=S(=O)(c1cccc(C(F)(F)F)c1)N1c2ccccc2-n2cccc2[C@H]1c1cccnc1,-,-,-,0,-,-
CCCc1nc2ccc(NC(=O)c3cccs3)cc2c(=O)n1Cc1ccc(Cl)cc1,?,0,0,0,0,0.47µM
COc1cc(-c2cc(C(=O)Nc3ccc(S(=O)(=O)Nc4ncccn4)cc3)c3ccccc3n2)cc(OC)c1OC,0,0,0,0,7.4µM,?
Cc1ccc(C(=O)Oc2ccc(Cl)c3cccnc23)cc1[N+](=O)[O-],0,0,0,0,?,13µM
CC(=O)c1cccc(NC(=O)NNC(=O)c2ccc(-c3ccccc3)cc2)c1,0,0,0,0,0,0
CCC(=O)Nc1ccc(NC(=O)/C=C/c2ccc(Cl)cc2)cc1,0,0,0,0,9.3µM,0
COc1cc(NC(=O)CSc2ncnc3c2cnn3Cc2ccccc2)cc(OC)c1,?,0,?,0,-,12µM
CCN1C=C(C(=O)c2ccccc2)C(=O)CC1,0,-,0,-,-,-
O=C(CCN1C(=O)c2ccccc2C1=O)Nc1ccc(-c2nc3ccccc3s2)cc1,0,0,0,0,1.31µM,0
SMILES,HCV inh,SARS PLpro yeast,AMA1 RON2 block,NS1 function inh,Pf growth 96h,Pf growth 48h
Cc1nn(C(C)C(=O)NC(C)CCc2ccccc2)c(=O)c2cc3occc3n12 (configuration not stated),?,0,0,?,?,0
CC1(C)O[C@H]2C[C@@H]3[C@H]4CCC5=CC(=O)C=C[C@]5(C)[C@@]4(F)[C@@H](O)C[C@]3(C)[C@]2(C(=O)CO)O1,-,-,-,-,9.5µM,?
CC(C)N(Cc1ccccc1)C(=O)CN1C(=O)COc2ccc(S(=O)(=O)NC3CCCC3)cc21,0,0,0,0,?,5.2µM
COC(=O)c1cc(=O)n(CCc2ccccc2)c(=Nc2ccc(F)cc2)s1,0,0,0,0,4.1µM,?
CCc1ccc(NC(=O)C(=O)NCC2CCCN2S(=O)(=O)c2cccs2)cc1 (configuration not stated),?,0,0,-,0,?
O=C1C=CC2=C3c4cc(O)c(O)cc4CC3(O)COC2=C1O (configuration not stated),0,-,2.82µM,-,-,-
COc1cccc(/C=N/Nc2nc3ccccc3[nH]2)c1OC,0,0,0,0,10µM,?
COc1ccc(OC)c2sc(N(CCCN(C)C)C(=O)CCS(=O)(=O)c3ccccc3)nc12,?,0,0,-,0,?
O=C(NC1CC(=O)N(c2ccccc2)C1)C1CC1 (configuration not stated),0,0,0,-,0,0
Cc1cc(C)nc(NN=C(c2ccccc2)c2ccccc2)n1,?,0,0,0,13µM,?
O=[N+]([O-])c1cc([N+](=O)[O-])c(Oc2ccc(Cl)c3cccnc23)cc1NN1CCCCC1,0,0,0,0,1.5µM,?
CN(C)CCN(Cc1ccccc1)C(c1cc2ccccc2o1)c1nnnn1C(C)(C)C (configuration not stated),-,-,0,-,-,-
CC(C)OC(=O)c1c(N)n(Cc2ccco2)c2nc3ccccc3nc12,0,0,0,0,0,0
CCC1(c2ccccc2)NC(=O)N(CC(=O)N2CC(=O)Nc3ccccc32)C1=O (configuration not stated),0,0,0,-,?,?
CCOC(=O)c1c(-c2ccccc2)csc1NC(=O)CCN1C(=O)c2ccccc2C1=O,?,0,0,?,2.62µM,0
COc1ccccc1OCC(=O)Nc1ccc(S(=O)(=O)N(C)c2ccccc2)cc1,11µM,0,0,0,?,?
Cn1c(=O)c2c(nc3n2CC(COc2ccccc2)O3)n(C)c1=O (configuration not stated),0,0,0,0,9.28µM,0
CC(C)c1ccc(N2C(=NC(=O)C3CCCO3)SC3CS(=O)(=O)CC32)cc1 (configuration not stated),0,0,0,0,0,0
CN(C)S(=O)(=O)c1cccc(NC(=O)CSc2cccc3cccnc23)c1,?,0,0,0,7.4µM,12µM
Cc1ccc(CNC(=O)C2CCN(S(=O)(=O)c3c(C)noc3/C=C/c3ccco3)CC2)cc1,0,0,0,0,6.6µM,-
COc1ccc(NC(=O)N(C)C[C@H]2OCCCC[C@@H](C)Oc3ccc(NC(=O)c4ccccc4)cc3C(=O)N([C@H](C)CO)C[C@@H]2C)cc1,-,-,0,-,-,-
CCCCN(CCO)c1ncnc2sc(-c3ccccc3)cc12,18µM,0,0,0,0,-
Cc1ccc(NC(=O)c2cc(-c3cc(C)c(C)cc3O)n[nH]2)cc1C,0,0,0,0,2.6µM,2.1µM
CC(=O)Nc1cc2oc3ccccc3c2cc1[N+](=O)[O-],?,-,0,-,-,-
N#C/C(=C\NC(=S)c1ccncc1)c1nc2ccccc2s1,-,-,-,0,-,-
